Sfp inh = inhibitors of Bacillus subtilis Sfp phosphopantetheinyl transferase | Potency, µM, without a hit: largest response in the series, negative = inhibition, hits mostly inhibitors | Biochemical Sfp PPTase activity, qHTS | hit rate 3.5% among 310,000 | Q9F4F7 | AID 1490;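 note: the enzyme is Sfp with the accession as filed and its product quenches rhodamine fluorescence; 0% = enzyme reaction without inhibitor and -100% = no enzyme wells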
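Reaction rates are the 30-min fluorescence difference (ex 525, em 598 nm) in wells containing 15 nM Sfp, 5 uM rhodamine-CoA and 12.5 uM BHQ-2-YbbR at pH 7.6 with 10 mM MgCl2.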
JMJD2A Tudor = inhibitors of human JMJD2A Tudor domain. O75164. AlphaScreen JMJD2A-Tudor / H3K4me3 peptide binding. Potency, µM (titrated, usually from 114 µM), inactives show top-dose activity change, negative = inhibition, hits mostly inhibitors. hit rate 4.4% among 390,000. AID 504339; note: % is set by controls: 0 for no effect and ±100 for the full control effect; nearly all actives have a fitted effect of over 50% in size
BAZ2B block = blocks human BAZ2B; Q9UIF8; AlphaScreen BAZ2B-H3K14Ac peptide displacement; Potency, µM (highest dose often 114 µM), without a hit: top-dose activity change, negative = inhibition, usual class: inhibitors; hit rate 4.4% among 360,000; AID 504333; note: % is set by controls: 0 for no effect and ±100 for the full control effect; nearly all actives have a fitted effect of over 60% in size
Target sequence (Q9UIF8 whole entry, looked up): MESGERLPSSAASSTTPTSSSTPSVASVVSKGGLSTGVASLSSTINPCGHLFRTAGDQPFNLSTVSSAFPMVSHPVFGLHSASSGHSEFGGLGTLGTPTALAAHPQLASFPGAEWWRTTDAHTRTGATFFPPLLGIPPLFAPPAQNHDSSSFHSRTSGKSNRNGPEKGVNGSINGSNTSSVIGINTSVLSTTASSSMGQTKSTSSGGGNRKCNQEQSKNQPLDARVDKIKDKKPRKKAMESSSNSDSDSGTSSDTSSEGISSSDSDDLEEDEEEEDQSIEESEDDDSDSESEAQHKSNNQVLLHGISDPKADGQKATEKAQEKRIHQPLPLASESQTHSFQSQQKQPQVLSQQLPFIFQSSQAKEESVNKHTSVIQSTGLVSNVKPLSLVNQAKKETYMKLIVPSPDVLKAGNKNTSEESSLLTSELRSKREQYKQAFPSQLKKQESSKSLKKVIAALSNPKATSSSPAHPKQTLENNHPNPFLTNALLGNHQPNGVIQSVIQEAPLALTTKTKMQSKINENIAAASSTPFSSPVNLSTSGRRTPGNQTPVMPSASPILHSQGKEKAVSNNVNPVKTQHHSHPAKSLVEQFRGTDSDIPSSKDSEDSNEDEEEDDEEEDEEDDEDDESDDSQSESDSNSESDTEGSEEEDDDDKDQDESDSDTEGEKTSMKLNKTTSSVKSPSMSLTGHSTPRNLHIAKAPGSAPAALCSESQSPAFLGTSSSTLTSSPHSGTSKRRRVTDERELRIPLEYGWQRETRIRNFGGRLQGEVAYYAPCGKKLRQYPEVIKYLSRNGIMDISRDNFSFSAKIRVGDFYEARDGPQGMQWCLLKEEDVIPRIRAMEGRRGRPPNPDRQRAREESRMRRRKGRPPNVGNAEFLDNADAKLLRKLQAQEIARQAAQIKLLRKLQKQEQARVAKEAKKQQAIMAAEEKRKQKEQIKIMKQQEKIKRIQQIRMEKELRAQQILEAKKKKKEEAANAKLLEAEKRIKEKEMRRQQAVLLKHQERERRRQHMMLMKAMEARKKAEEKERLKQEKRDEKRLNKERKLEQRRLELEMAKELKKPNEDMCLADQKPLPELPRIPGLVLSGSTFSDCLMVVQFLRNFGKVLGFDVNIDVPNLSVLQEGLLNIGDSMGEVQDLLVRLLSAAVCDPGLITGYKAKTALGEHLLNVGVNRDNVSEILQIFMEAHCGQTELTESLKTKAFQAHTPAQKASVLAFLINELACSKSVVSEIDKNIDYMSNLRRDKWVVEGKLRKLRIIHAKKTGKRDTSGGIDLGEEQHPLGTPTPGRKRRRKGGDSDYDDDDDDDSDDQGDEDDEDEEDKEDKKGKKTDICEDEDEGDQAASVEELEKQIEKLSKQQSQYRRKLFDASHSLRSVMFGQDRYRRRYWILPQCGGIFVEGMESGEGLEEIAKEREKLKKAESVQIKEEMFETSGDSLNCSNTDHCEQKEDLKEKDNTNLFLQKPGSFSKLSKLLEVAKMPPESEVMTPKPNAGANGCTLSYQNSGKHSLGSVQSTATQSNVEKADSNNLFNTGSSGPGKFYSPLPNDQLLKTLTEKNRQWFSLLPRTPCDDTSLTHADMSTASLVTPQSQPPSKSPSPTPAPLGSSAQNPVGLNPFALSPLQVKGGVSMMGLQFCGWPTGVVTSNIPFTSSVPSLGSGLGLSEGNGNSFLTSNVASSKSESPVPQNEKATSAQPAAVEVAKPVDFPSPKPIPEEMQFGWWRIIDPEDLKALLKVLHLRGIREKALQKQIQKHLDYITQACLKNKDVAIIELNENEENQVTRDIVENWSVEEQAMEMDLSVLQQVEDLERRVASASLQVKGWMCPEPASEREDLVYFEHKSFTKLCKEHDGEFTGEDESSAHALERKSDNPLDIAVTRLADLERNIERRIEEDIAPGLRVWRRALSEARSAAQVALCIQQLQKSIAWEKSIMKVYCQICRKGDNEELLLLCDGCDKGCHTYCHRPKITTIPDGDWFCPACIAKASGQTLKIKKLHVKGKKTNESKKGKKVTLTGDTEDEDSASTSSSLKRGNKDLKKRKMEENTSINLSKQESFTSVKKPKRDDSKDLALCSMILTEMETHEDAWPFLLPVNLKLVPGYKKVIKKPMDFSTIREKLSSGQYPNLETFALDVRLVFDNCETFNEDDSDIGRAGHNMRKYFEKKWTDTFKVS
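AlphaScreen displacement: compounds (up to 110uM) incubated 30 min at room temperature with a preformed 50 nM BAZ2B/50 nM biotinylated H3K14Ac peptide complex in PBS pH 7.4 with Tween-20. Donor and acceptor beads at 10 ug/mL final added, 20 min light-protected before reading.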
G9a inh = G9a (human) methyltransferase inhibition | hit rate 8.8% among 350,000 | AID 504332 | G9a H3K9 monomethylation, AlphaScreen, 2 h | Potency, µM (titrated, usually from 102 µM), for inactives: top-dose activity, negative = inhibition, hits mostly inhibitors; note: % is set by controls: 0 for no effect and ±100 for the full control effect; nearly all actives have a fitted effect of over 75% in size
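Quantitative HTS format: methyltransferase activity on a biotin-tagged H3K9 peptide is measured by AlphaScreen, using a rabbit anti-monomethyl-H3K9 antibody with streptavidin donor and anti-IgG acceptor beads. Final levels are 20 nM enzyme, 500 nM peptide, 20 uM SAM; 2 h RT.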
HP1b binding inh = inhibitors of HP1-beta chromodomain binding to methylated histone tails; hit rate 0.56% among 390,000; AlphaScreen HP1-beta / biotin-H3K9me3 peptide binding; Potency, µM (highest dose often 114 µM), without a hit: top-dose activity change, negative = inhibition, hits mostly inhibitors; AID 540317; P83916; note: nearly all actives have a fitted effect of over 70% in size
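AlphaScreen: HP1-beta (50 nM) preformed 30 min with biotin-H3(1-18)K9me3 peptide (50 nM) in PBS pH 7.4, 0.01% Tween-20. Compound added for 30 min at RT, then streptavidin donor/nickel chelate acceptor beads (10 ug/mL) for 30 min.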
* = called active by the depositor; u = inconclusive; x = not tested or not shown; [ ] = another dose, or the depositor's remark. Most compounds without a hit are left out; they make up all but 12% or so of the library. Calls come from the whole dose curve; as a rule, active = well fitted curve in the direction sought with a large enough effect; inconclusive = small, poorly fitted or top-dose-only effect, or another doubt; inactive = no such curve, though single readings can be large; an effect the other way counts as inactive or inconclusive. Potency is the fitted concentration of half-maximal effect.

SMILES	Sfp inh	JMJD2A Tudor	BAZ2B block	G9a inh	HP1b binding inh
NC(=O)c1nsc(C(=O)N(CC(=O)NC2CCCCC2)Cc2ccc3c(c2)OCO3)c1N	x	-21%	x	x	21%
COc1ccc(NC2CCCN(C(=O)CCc3cccc(F)c3)C2)cc1 (stereo not drawn)	2%	u	u	50µM*	-17%
Cc1ccsc1/C=N/n1c(-c2cccnc2)n[nH]c1=S	-1%	4.5µM*	-29%	u	-5%
COCCNC(=S)N(CCc1c(C)[nH]c2ccc(F)cc12)Cc1ccco1	-7%	-35%	71µM*	u	-5%
CC(=O)c1sc(NC(=O)CCN2C(=O)c3ccccc3C2=O)nc1C	10%	-4%	-19%	20%	18%
O=C(c1ccco1)N1CCN(Cc2cccnc2)CC1	u	3.5µM*	25µM*	3.5µM*	-45%
COc1ccc(-c2csc3ncnc(Nc4ccccc4)c23)cc1	x	5%	-1%	13%[59 µM]	77%
Cn1c(SCC(=O)Nc2ccc(N3CCOCC3)cc2)nnc1C1CC1	x	1%	-6%	u	38%
CCOc1ccc(-c2cn3c(n2)sc2cc(C(=O)NCCc4ccc(OC)c(OC)c4)ccc23)cc1	x	4%	0%	2%[59 µM]	43%
CC1(c2ccccc2Cl)NC(=O)N(CC(=O)Nc2ccc(N3CCCCC3)cc2)C1=O (stereo not drawn)	x	u	35µM*	14µM*	-24%
CCN(CC(=O)Nc1c(F)cccc1F)C(=O)c1ccc2ccccc2n1	x	-10%	1%	-27%	4%
CCOc1cc2c3c(c1)C1(Nc4ccccc4S1)C(=O)N3C(C)(C)CC2C (stereo not drawn)	-29%	35µM*	28µM*	u	u
Cc1ccc(C)c2[nH]c(=O)c(C(c3nnnn3Cc3ccco3)N3CCc4ccccc4C3)cc12 (stereo not drawn)	20µM*	-31%	-32%	32µM*	20%
Cc1ccc(NC(=S)NCc2ccccn2)cc1	-29%	u	-8%	11%[0.501 µM]	10%
O=C(N/N=C/c1ccncc1)c1cccc(S(=O)(=O)Nc2ccc(Cl)cc2)c1	56µM*	-14%[11.4 µM]	20µM*	-33%[59 µM]	54%
Cc1ccc(S(=O)(=O)Nc2ccc(O)c3ncccc23)cc1	4%	40µM*	22µM*	u	7%
CCOC(=O)CCCCC(=O)c1[nH]c(=O)[nH]c1C[n+]1ccc(C)cc1	10%	-15%	u	45µM*	23%
Cc1ccc(C(=O)Nc2ccccc2C(=O)NCc2ccco2)cc1S(=O)(=O)N1CCCCC1	5%	u	-21%	16µM*	8%
CN(CCNC(=O)c1cn(C)c2ccc(S(=O)(=O)N3CCCC3)cc2c1=O)CCc1ccccc1	10%	-8%	-4%	2.2µM*	21%
COc1cccc(-c2ccc3ncnc(NCCNC(C)=O)c3c2)c1	20%	x	x	-22%[0.501 µM]	x
Cc1ccc(Nc2c(-c3ccc(C)o3)nc3cccc(C)n23)cc1	x	45µM*	25µM*	18µM*	u
C#CCOCCOCCOCCNc1nc(N2CCN(C(=O)[C@H]([C@@H](C)CC)n3cc(CCCN=C(N)N)nn3)CC2)nc(N2CCN(C(=O)[C@H](CCCCN)n3cc(CCCC)nn3)CC2)n1	4%	-31%	-38%	u	17%
COc1ccc(-n2nc(C(=O)Nc3ccccc3OC)c3c4ccccc4n(C)c3c2=O)cc1Cl	x	-5%	4%	-13%[59 µM]	22%
O=C(N/N=C1/C[C@@H](O)[C@@H](O)[C@@H]2[C@@H]3C(=O)N(c4cccc(Oc5ccccc5)c4)C(=O)[C@H]3CC[C@@H]12)OCc1ccccc1	5%	x	x	x	x
Brc1ccccc1OCCCN1CCCC1	-15%	10µM*	u	x	u
SMILES	Sfp inh	JMJD2A Tudor	BAZ2B block	G9a inh	HP1b binding inh
Cc1cccc(Nc2nc(N)c([N+](=O)[O-])c(N3CCC(C)CC3)n2)c1	1%	32µM*	u	50µM*	u
CCC(CN(C)C)Oc1cc(NCc2ccccc2)c2ncn(C(C)C)c2c1 (stereo not drawn)	x	89µM*	x	x	8%
COC(=O)c1ccccc1NC(=O)CNc1cc(Cl)ccc1N1CCOCC1	u	-25%	-5%	45µM*	-2%
COc1ccc(OCC(=O)Nc2ccccc2OC)cc1	-8%	7%	-4%	3%[59 µM]	25%
COc1ccc(-c2cc(=O)oc3c(C)c(OCC(=O)N(C)C)ccc23)cc1	-3%	-19%	-21%	u	16%
CCC(CO)Oc1cc(NCc2ccc(F)cc2)c2ncn(C(C)C)c2c1 (stereo not drawn)	x	56µM*	x	x	u
COc1ccc(CC(=O)OCC(=O)Nc2cc(S(=O)(=O)N3CCOCC3)ccc2N2CCCC2)cc1	-5%	-11%	1%	40µM*	-3%
Cc1ccccc1N1CCN(Cc2cc3c(cc2[N+](=O)[O-])OCO3)CC1	-16%	-26%	u	x	8%
COc1ccc(N2CCN(C(=O)CSc3nnc(-c4cc5ccccc5cc4O)n3C)CC2)cc1	12%	u	6%	17%	-3%
O=[N+]([O-])c1ccc(S(=O)(=O)NN=Cc2ccc3c(c2)OCO3)cc1	x	-27%	x	x	0%
O=S(=O)(c1ccccc1)N1CCC[C@@]2(CCN(c3ncccn3)C2)C1	20%	x	x	-1%[12.7 µM]	x
CCCNC(=O)C(=O)NCc1ccccn1	-2%	3%	-21%	u	12%
COc1ccc(N2CC(C(=O)Nc3nnc(C4CCCCC4)s3)CC2=O)cc1 (stereo not drawn)	1%	22µM*	-11%	-7%	-4%
CCOc1cc(N2CCOCC2)c(OCC)cc1NC(=O)COC(=O)[C@@H]1CCCN1S(=O)(=O)c1ccccc1F	-29%	-30%	u	45µM*	5%
C=C1CC[C@H](O)C/C1=C/C=C1\CCC[C@]2(C)[C@@H]([C@H](C)CC[C@@H](O)C(C)(C)O)CC[C@@H]12	-4%	x	x	u	x
Cc1sc2ncnc(N3CCC(C(=O)Nc4ccc(Br)cc4Br)CC3)c2c1C	x	-14%	7%	40µM*	12%
CCOC(=O)c1c(C)c(C(=O)NCc2ccc(Cl)cc2)c(C)n1C	x	-13%	-9%	-38%[59 µM]	12%
COCCn1nnnc1C(C(C)C)N1CCN(C(=O)c2ccco2)CC1 (stereo not drawn)	23%	45µM*	-1%	-3%[12.7 µM]	0%
CC1(C)C2CCC(C2)C1(C)NC(=O)CNC1CCCCC1 (stereo not drawn)	-7%	-34%[11.4 µM]	50µM*	13µM*	-26%
O=C(CSc1nnc(-c2ccccc2O)o1)N1CCCCC1	5%	-2%	-31%	10µM*	37%
COc1ccc2c(c1OC)C(=O)OC2c1ccc(O)cc1 (stereo not drawn)	x	-4%	x	x	29%

Assay outcomes: PubChem, National Center for Advancing Translational Sciences (NCATS)
